Reference: PubChem BioAssay AID623911 (Vanderbilt High Throughput Screening Facility, 2012)
The whole screen tested about 2,100 compounds, of which about 770 (37%) were called active. Some of the results follow. A number with no mark means an inactive call.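 How the source made its calls: active means by-eye trace score of 1 for enhancers or -1 for inhibitors, so actives lie on both sides (some results past the limit were not filed as active); inactive means score 0, or 3 fluorescent, or 4 baseline rise.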

Molecular target: G protein-activated inward rectifier potassium channel 2 (Homo sapiens) + G protein-activated inward rectifier potassium channel 1 (Homo sapiens) (UniProt P48051+P48549)
Sequence (P48051 whole entry, looked up): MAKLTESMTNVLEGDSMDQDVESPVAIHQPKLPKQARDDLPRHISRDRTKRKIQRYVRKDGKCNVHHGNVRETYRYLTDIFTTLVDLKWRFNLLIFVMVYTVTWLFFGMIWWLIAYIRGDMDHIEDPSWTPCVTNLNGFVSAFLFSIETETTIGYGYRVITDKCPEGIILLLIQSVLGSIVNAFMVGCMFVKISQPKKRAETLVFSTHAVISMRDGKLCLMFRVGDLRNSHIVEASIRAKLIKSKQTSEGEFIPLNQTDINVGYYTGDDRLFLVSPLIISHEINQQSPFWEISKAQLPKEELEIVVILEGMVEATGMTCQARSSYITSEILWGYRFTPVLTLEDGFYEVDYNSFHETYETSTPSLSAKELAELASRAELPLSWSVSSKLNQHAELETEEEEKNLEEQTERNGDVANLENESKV
Sequence (P48549 whole entry, looked up): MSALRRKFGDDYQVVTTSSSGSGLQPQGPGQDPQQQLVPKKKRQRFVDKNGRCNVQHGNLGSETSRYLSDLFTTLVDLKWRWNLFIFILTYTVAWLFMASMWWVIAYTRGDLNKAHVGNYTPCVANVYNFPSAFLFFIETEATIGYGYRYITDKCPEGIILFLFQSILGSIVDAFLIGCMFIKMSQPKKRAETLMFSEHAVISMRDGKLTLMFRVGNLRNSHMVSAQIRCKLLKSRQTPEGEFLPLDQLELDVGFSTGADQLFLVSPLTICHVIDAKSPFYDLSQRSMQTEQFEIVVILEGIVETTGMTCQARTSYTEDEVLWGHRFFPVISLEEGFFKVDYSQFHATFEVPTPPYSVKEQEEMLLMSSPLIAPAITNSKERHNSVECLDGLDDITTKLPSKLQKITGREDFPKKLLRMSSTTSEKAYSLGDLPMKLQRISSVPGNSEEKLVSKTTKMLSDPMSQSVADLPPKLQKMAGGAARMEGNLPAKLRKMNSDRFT
Assay: GIRK1/2 thallium flux modulators, retest, confirmation, cell-based, HEK293 rmGlu8/hGIRK1/2, FluoZin-2 (AID 623911)
Details: HEK293 rmGlu8/hGIRK1/2, thallium flux FluoZin-2; actives lie on both sides; glutamate co-added at its EC20 level

Row | Structure (SMILES) | manual score
1 | O=C(CCCCn1c(=O)c2ccccc2n(CC(=O)NC2CCCC2)c1=O)NCc1ccco1 | 0
2 | CCOC(=O)C(Cc1ccccc1)NC(=O)Cn1nnc(-c2ccccc2)n1 (stereo not drawn) | 1 (active)
3 | O=C(N/N=C\c1cc(Br)c(Br)o1)c1cncc(Br)c1 | 1 (active)
4 | COc1cccc(N(CC(=O)NCc2cccnc2)S(C)(=O)=O)c1 | 0
5 | O=C(NCc1ccccc1)c1ccc2c(=O)n(CCCN3CCCC3=O)c(=S)[nH]c2c1 | 0
6 | C/C(=N\NC(=O)c1ccccc1)c1nc2ccccc2n1C | 0
7 | CCOC(=O)C1=C(C)NC2=C(C(=O)C(C(=O)OCC)C(c3ccccc3OC)C2)C1c1ccccn1 (stereo not drawn) | 0
8 | C=C(C)CNC(=S)N/N=C(\C)c1ccc(Cl)s1 | 1 (active)
9 | CC(C)N(Cc1nc(-c2ccccc2)no1)C(=O)CSc1ccccc1 | 0
10 | O=C(Oc1ccccc1C(=S)N1CCCCC1)c1cc([N+](=O)[O-])cc([N+](=O)[O-])c1 | -1 (active)
11 | CCOC(=O)CSc1cc(CSc2ccccc2)nc(-c2ccccc2)n1 | 0
12 | COc1cccc(CNCCNC(=O)c2ccco2)c1OC | 0
13 | Cn1c(-c2ccc(-c3ccccc3)cc2)c[nH]c1=S | 0
14 | CCn1cc(C(=O)N2CC=C(c3ccccc3)CC2)c(=O)c2ccc(C)nc21 | 0
15 | CCNC(=S)Nc1nc2c(cc1C(=O)OCC)CCCC2 | 1 (active)
16 | CCCC(=O)Nc1ccc(NC(=O)C23CC4CC(CC(C4)C2)C3)cn1 | 0
17 | COc1ccc(NC(=S)NC(NC(=O)/C=C/c2ccccc2)C(Cl)(Cl)Cl)cc1 (stereo not drawn) | 1 (active)
18 | S=C(NCc1ccco1)Nc1ccc(Cl)c(Cl)c1 | 1 (active)
19 | Cc1ccsc1/C=N/NC(=O)c1sccc1C | 0
20 | CCOC(=O)c1c(C)[nH]c(C(=O)COC(=O)CNC(=O)c2ccc(Cl)cc2)c1C | 0
21 | O=C(CN1C(=O)c2ccccc2C1=O)Nc1sc2c(c1C(=O)NCC1CCCO1)CCC2 (stereo not drawn) | 0
22 | N#CC1(Cc2ccc([N+](=O)[O-])cc2)c2ccccc2C=CN1C(=O)c1ccccc1 (stereo not drawn) | 0
23 | CCN=c1scc(-c2ccco2)n1/N=C/c1ccc(O)cc1 | 0
24 | COC(=O)c1sccc1NC(=O)CSc1ccccc1NS(=O)(=O)c1cc(Cl)ccc1Cl | 0
25 | O=C(/C=C/c1ccccc1)C1C(=O)c2ccccc2C1=O | 1 (active)
26 | CN=C1c2c(-c3ccccc3)c3cc(OC)ccc3n2CCN1C | -1 (active)
27 | CCOc1ccc(N2C(=O)/C(=C/c3cc(OC)c(OC)c(OC)c3)N(CC(=O)OC)C2=S)cc1 | 0

Row | Structure (SMILES) | manual score
28 | CCOC(=O)C1=C(NC(=S)NC(=O)c2ccccc2)c2ccccc2CC1C(C)C (stereo not drawn) | 0
29 | CNC(=S)N1CCN(c2ccc(OC)cc2)CC1 | 0
30 | CC1(C)Cc2c(sc3[nH]c(=S)n(Cc4ccco4)c(=O)c23)CO1 | 1 (active)
31 | CS(=O)(=O)c1ccc2nc(NC(=O)Nc3ccc(Cl)c(Cl)c3)sc2c1 | 0
32 | CC12CCC(C(=O)N(CSC(=S)N/N=C\c3ccccc3Cl)C1=O)C2(C)C (stereo not drawn) | 0.5
33 | O=C(COc1ccc(Br)cc1Cl)NC(=S)N1CCc2ccccc21 | 0.5
34 | C/C(=N/NC(=O)c1ccncc1)c1cc2ccc(O)cc2oc1=O | 0
35 | O=c1c2c(nc3c(-c4cccc(Br)c4)c[nH]n13)CCCC2 | 0
36 | Oc1[nH]c2ccccc2c1N=NC(=S)NCCc1ccccc1 | 0
37 | Fc1ccccc1NC(=S)N/N=C/c1ccccc1Br | 0
38 | CCn1c(SCC(N)=O)nc2c(c1=O)C1(CCCC1)Cc1ccccc1-2 | 0
39 | CCCOC(=O)c1ccc(NC(=O)c2ccoc2C)cc1 | 0.5
40 | Fc1ccccc1/C=N/NC(=S)Nc1ccc(Cl)cc1Cl | 0
41 | COc1ccccc1NC(=O)C(=O)NNC(=O)c1ccco1 | 1 (active)
42 | Cc1ccc(CSc2ncnc3c2cnn3-c2ccc(C)cc2)cc1 | 1 (active)
43 | COC(=O)c1ccc(NC(=S)NC(=O)c2c(Cl)cnn2C)cc1 | 1 (active)
44 | CC1=C(C(=O)Nc2cccnc2)C(c2ccc3c(c2)OCO3)C2=C(CCCC2=O)N1 (stereo not drawn) | -0.5
45 | CCCCn1c(N)c(C(=S)NC(=O)CC(C)(C)C)c(=O)n(C)c1=O | 1 (active)
46 | Cc1[nH]n(-c2ccc(Cl)cc2)c(=O)c1/C=N/c1nnc(-c2ccccc2)s1 | 1 (active)
47 | Cc1cc(N2C(=O)C(O)=C(C(=O)c3ccc(C)o3)C2c2cccs2)no1 (stereo not drawn) | 0
48 | CCn1c(SCC(=O)NC(=O)NCc2ccco2)nc2sc(C)c(C)c2c1=O | 1 (active)
49 | Cc1ccc2nsnc2c1S(=O)(=O)Nc1cccc2nsnc12 | 1 (active)
50 | O=C(NCc1ccc2c(c1)OCO2)C1CCN(Cc2cnn(-c3ccccc3)c2-n2cccc2)CC1 | -1 (active)
51 | CCOC(=O)C1CCN(C(=O)CN(c2ccc(Cl)c(C(F)(F)F)c2)S(C)(=O)=O)CC1 | 0
52 | CCOc1ccc(NC(=O)Nc2cccs2)cc1 | 1 (active)
53 | CCOC(=O)c1c(NS(=O)(=O)Cc2ccccc2)sc2c1CCCC2 | 1 (active)
